Compounds with a hit are over-represented: about 6.6% of the library has one in this group of screens.
HepG2 tox – qHTS for Inhibitors of TGF-b: Cytotox Counterscreen. HepG2 CAGA-GFP viability, ATP luminescence, 18 h. Potency, µM (titrated, usually from 46.1 µM), hits mostly cytotoxic. actives 0.76% (n = 410,000). AID 588856, 2011
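HepG2 CAGA-GFP cells (1000/well, DMEM with 1% FBS) received compound, then TGF-beta at 500 pg/mL final, and were incubated 18 hours at 37 degrees C. Viability was read by CellTiter-Glo luminescence. Media-only wells were set as complete cell-killing and DMSO as no toxicity.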
TGFb inhibitor – qHTS for Inhibitors of TGF-b; HepG2 CAGA-GFP TGF-b/SMAD3 reporter, GFP fluorescence, 18 h; TGF-beta stimulated, 500 pg/mL final; actives 1.2% (n = 410,000); Potency, µM (titrated, usually from 46.1 µM), hits mostly inhibitors; further: nearly all actives have a fitted effect of over 65% in size
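TGF-beta reporter screen: HEPG2 CAGA-GFP, 1% FBS, 500 pg/mL TGF-beta final, 18 h; per-cell GFP summed per well; curves fitted and categorized by class.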
HT1080NT lethal – qHTS for induction of synthetic lethality in tumor cells producing 2HG: qHTS for the HT-1080-NT fibrosarcoma cell line | HT-1080-NT fibrosarcoma viability, CellTiter-Glo ATP luminescence, 48 h | Potency, µM (highest dose often 46.1 µM), usual class: cytotoxic | actives 1.6% (n = 360,000) | AID 686970, 2013;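 further: NT is the 2HG producing partner of a matched IDH1 knockdown line; nearly all actives have a fitted effect of over 55% in size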
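HT-1080-NT fibrosarcoma cells (2HG-overproducing), 750 cells/well in RPMI with 5% FBS, dosed after 2 h and incubated 48 h at 37C. CellTiter-Glo luminescence normalized to DMSO and no-cell wells; concentration-response curves fitted and classed.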
HT1080 IDH1KD tx – qHTS for induction of synthetic lethality in tumor cells producing 2HG: qHTS for the HT-1080-IDH1KD cell line; HT-1080 IDH1 knockdown viability, ATP luminescence, 48 h; Potency, µM (highest dose often 46.1 µM), hits mostly cytotoxic; actives 2% (n = 360,000); AID 686971, 2013
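% activity derives from luminescence (CellTiter-Glo), normalised to DMSO and no-cell wells. HT-1080-IDH1KD cells, 750/well, had 48 h compound exposure at 37 °C.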
KB-3-1 cytotox – qHTS assay for MDR1-selective chemotherapeutics: Primary screen using the parental adenocarcinoma cell KB-3-1; KB-3-1 viability, CellTiter-Glo ATP luminescence, 72 h; Potency, µM (highest dose often 46.1 µM), most hits filed as cytotoxic; actives 1.4% (n = 400,000); AID 1347075, 2019; further: nearly all actives have a fitted effect of over 60% in size
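Using CellTiter-Glo luminescence, growth of non-resistant KB-3-1 adenocarcinoma cells is assessed 72 h after pin-tool compound addition at 37 °C. Normalized responses across the concentration series yield fitted curves.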
KB-V1 cytotox – qHTS assay for MDR1-selective chemotherapeutics: Primary screen using the drug-selected MDR subline cells KB-V1 | KB-V1 MDR cells viability, CellTiter-Glo, 72 h | Potency, µM (top dose mostly 46.1 µM), most hits filed as cytotoxic | actives 3.4% (n = 400,000) | AID 1347076, 2019; further: nearly all actives have a fitted effect of over 60% in size
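Cells of the MDR subline KB-V1 are plated, dosed with compound at multiple concentrations, and incubated 72 h at 37 degrees C; CellTiter-Glo is then added and luminescence read after 10 min.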
A number is an active result; - = inactive; ? = inconclusive; . = no result shown; ! = not confirmed by another sample. The call rests on the fitted dose curve; in most records, active means well fitted curve in the direction sought with a large enough effect; inconclusive means small, poorly fitted or top-dose-only effect, or another doubt; inactive means no such curve, though single readings can be large; an effect the other way counts as inactive or inconclusive.

SMILES	HepG2 tox	TGFb inhibitor	HT1080NT lethal	HT1080 IDH1KD tx	KB-3-1 cytotox	KB-V1 cytotox
O=C(Nc1ccccc1Cl)c1cc(C2CCCCN2C(=O)CCCc2ccccc2)on1 (centres undefined)	-	-	-	-	-	-
Cc1ccc(C)c(Cn2c3ccccc3c3cnn(CC(=O)NCC(C)c4ccccc4)c(=O)c32)c1 (centres undefined)	-	-	.	.	-	-
COc1cccc(Cn2c(Cn3c(-c4cnccn4)nc4ccccc43)nc3ccccc32)c1	.	.	-	-	-	?
O=C(O)CCN(CCC(=O)O)c1ccc(/C=C/c2ccnc3ccccc23)cc1	-	-	.	.	?	-
COCCn1c(SCc2nc3ccccc3c(=O)[nH]2)nc2ccccc2c1=O	-	-	?	?	-	?
Cc1ccc(NC2=NC3(CCCCC3)N=C(N)N2)c(C)c1	-	-	?	11µM	7.3µM	-
CC(C)(C)NC(=O)C(c1ccncc1)n1c(-c2ccc(C(F)(F)F)cc2)nc2ccccc21 (centres undefined)	.	.	?	21µM	?	?
Fc1ccc(-c2nc(-c3cccs3)c(-c3cccs3)[nH]2)cc1	-	-	.	.	.	.
CCN1CCCC1CNC(=O)c1ccc2c(c1)NC(=O)/C(=C\c1ccc(C)cc1)S2 (centres undefined)	16µM	?	?	-	-	-
CCC(=O)N1CCc2cc(CNC(=O)Cc3ccc(F)cc3)ccc21	-	-	.	.	.	.
O=C(NCCCN1CCOCC1)c1ccc(-n2nc(C(F)(F)F)cc2-c2cccs2)cc1	-	-	?	23.1µM	?	?
C[C@@H]1C(=O)N(S(=O)(=O)c2ccc([N+](=O)[O-])cc2)[C@H]1c1ccc(F)cc1	-	-	.	.	.	.
CC1CC=CC2C1C(=O)N(Cc1ccccc1)C2c1ccc(F)c(/C=C/c2ccccc2)c1 (centres undefined)	-	-	.	.	.	.
Cc1cccc(NC(=O)c2ccc(Cn3nc(N4CCN(c5ccccc5)CC4)ccc3=O)o2)c1C	-	?	.	.	-	?
CC(=O)O[C@H]1CC[C@H]2[C@@H]3CCc4cc(O)ccc4[C@H]3CC[C@]12C	-	?	18.4µM	?	?	14.6µM
COc1ccc(/C=C/C(=O)c2ccc(C)c([N+](=O)[O-])c2)cc1O	20µM	17.8µM	-	?	?	?
CCCCn1c(Oc2ccc(C(=O)OC)cc2)nc2c1c(=O)n(C)c(=O)n2C	-	-	-	-	-	16µM
Cc1cc(C)c2sc(NNC(=O)c3ccc(S(=O)(=O)N4CCc5ccccc5C4)cc3)nc2c1	-	?	?	?	?	-
COC(=O)c1c(-c2ccc(Cl)cc2)noc1N1CCN(c2cccc(OC)c2)CC1	-	-	.	.	-	-
O=C(/C=C/c1ccnc2ccccc12)c1cccs1	5.6µM	?	18µM	18µM	-	?
CCc1ccccc1N(C)C(=O)Cn1cnc2sc(C)c(S(=O)(=O)N3CCN(c4ncccn4)CC3)c2c1=O	-	-	.	.	-	?
COc1ccc(-c2nc(CN3CCN(c4cc(C)nc(C)c4)CC3)c(C)o2)c2ccccc12	-	?	13µM	14.6µM	?	-
COc1ccc(Nc2nc(N)nc(CCl)n2)cc1	-	-	1.5µM	23µM	?	?
COc1cc(CNCCc2ccccc2)cc(Cl)c1OCc1ccccc1	-	?	13µM	?	?	18µM
COc1ccc2nc3c(cc2c1)c(NC(=O)c1cccs1)nn3CC(C)C	-	?	?	13µM	?	?
SMILES	HepG2 tox	TGFb inhibitor	HT1080NT lethal	HT1080 IDH1KD tx	KB-3-1 cytotox	KB-V1 cytotox
O=S(=O)(c1ccc2c(c1)C(=NO)c1cc(S(=O)(=O)N3CCCCC3)ccc1-2)N1CCCCC1	1.8µM	?	0.37µM	0.58µM	1.2µM	5.2µM
COC(=O)c1cc(C)ccc1/C=C1/Cc2c(C)cc(C)cc2C1=O	-	-	-	-	-	16.4µM
Cc1cccc(NC(=O)CSCC(=O)Nc2cc(Cl)ccc2N2CCN(C)CC2)c1	-	?	15µM	15µM	-	-
Cc1ccc(C(=O)N2CCN(Cc3ccc4c(c3)OCO4)CC2)cc1S(=O)(=O)N1CCOCC1	-	?	-	-	-	16µM
CCOC(=O)c1c(Nc2ccc(C)c(C)c2)nnc(-c2ccccc2)c1-c1ccccc1	-	-	.	.	-	-
C/C=C(\C)C(=O)OC(C)(C)[C@@H]1Cc2cc3ccc(=O)oc3cc2O1	-	6.3µM	-	-	-	-
Fc1cccc2sc(Nc3nc4ccccc4s3)nc12	-	-	-	-	-	21µM
O=S(=O)(c1cccs1)N1CCN(CC(O)COc2cccc(Br)c2)CC1 (centres undefined)	-	-	-	-	?	15µM
CC1=CC(C)(C)N2C(=O)C(=Nc3ccc(O)cc3)c3cccc1c32	-	13µM	16µM	26µM	?	-
COc1ccc(NC(=O)C2CCN(S(=O)(=O)c3cccc(-c4noc(C)n4)c3)CC2)cc1OC	-	?	.	.	-	-
CC(C)Oc1ccc(F)cc1-c1cc(C(=O)Nc2ccc(C(C)(C)C)cc2)[nH]n1	-	?	23µM	18µM	-	-
O=C(Nc1ccc(-c2nc3ccccc3o2)cc1)C1CCCO1 (centres undefined)	-	-	-	?	?	10µM
COc1ccc(N(Cc2cccs2)C(=O)Nc2ccccc2)cc1	-	-	.	.	-	-
COc1ccccc1NC(=O)C1=C(C)Nc2nc(-c3ccco3)nn2C1c1cccc(C)c1 (centres undefined)	-	?	.	.	-	-
O=C(Nc1nnc(C2CC2)o1)c1ccc(S(=O)(=O)N2CCCc3ccccc32)cc1	-	?	?	?	?	-
COc1ccc(CNC(=O)C2(C)Cc3c(-c4cccc(C(N)=O)c4)ccnc3O2)cc1OC (centres undefined)	-	-	-	-	-	-
CCC(=O)Nc1ccccc1-c1nc2ccccc2n(CC(=O)c2ccc(C)cc2)c1=O	-	-	.	.	-	-
COc1ccccc1/C=C/c1nc(C#N)c(N2CCCCCC2)o1	-	.	.	.	.	.
CCNC(=O)COc1ccc(/C=C2\COc3ccccc3C2=O)cc1OC	-	?	?	26µM	-	-
N=c1c(C(=O)NCc2ccco2)cc2c(=O)n3ccccc3nc2n1CCc1ccccc1	-	?	-	-	18.4µM	20.6µM
COc1ccc(NC(=O)c2cc3c(=O)n(Cc4cccs4)ccc3nc2C)c(OC)c1	-	?	.	.	-	-
O=C(Nc1ccc(C(=O)Nc2ccccc2Cl)cc1)c1cccnc1	-	-	8.2µM	5.8µM	-	?
Cc1cccc(CN2C(=O)c3ccccc3S(=O)(=O)c3ccc(C(=O)NCCC4=CCCCC4)cc32)c1	-	-	.	.	-	-
